# Assay outcomes as filed in PubChem.
# DT40 TDP1 no CPT: qHTS for Inhibitors of human tyrosyl-DNA phosphodiesterase 1 (TDP1): qHTS in cells in absence of CPT; AID 686978, 2013; Potency, µM (highest dose often 46.2 µM), for inactives: at the highest dose activity change, negative = growth inhibition, usual class: inhibitors; 420,000 tested, 15% active; DT40 Tdp1-/- hTDP1 cells, no CPT, ATP luminescence, 48 h; further: potency means the concentration at half of the fitted maximal effect; nearly all actives have a fitted effect of over 55% in size
#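 Growth kinetics read by CellTiter-Glo luminescence after ≥48 hr at 37 °C. Cells: DT40 Tdp1-/- stably carrying human TDP1, 400 per well, compound exposure in the absence of CPT (DMSO vehicle).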
# IL-1B inflam inh: qHTS for Inhibitors of Inflammasome Signaling: IL-1-beta AlphaLISA Primary Screen; activity change, % at 57.5 µM; 360,000 tested, 4.7% active; THP-1 LPS/ATP IL-1B secretion, AlphaLISA, 16 h; hits give low values; in the data active means activity change below about -50%; inconclusive means mostly about -30% to -49%
#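 THP-1 cells pretreated 1 hr with compounds (up to 57.5 uM final), then stimulated with LPS (250 ng/mL final) plus ATP (1.25 mM final); secreted IL-1B measured by AlphaLISA after 16 hr, decreased signal indicating inhibition.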
# 12-LOX inh: Primary qHTS assay for inhibitors of human arachidonate 12S-lipoxygenase (ALOX12): Round 2; purified 12hLO, xylenol orange hydroperoxide absorbance; Potency, µM (series often up to 108 µM), for inactives: at the top dose activity change, negative = inhibition, hits mostly inhibitors; 580,000 tested, 1.1% active; further: potency means the concentration at half of the fitted maximal effect
# Target sequence (P18054 whole entry, looked up): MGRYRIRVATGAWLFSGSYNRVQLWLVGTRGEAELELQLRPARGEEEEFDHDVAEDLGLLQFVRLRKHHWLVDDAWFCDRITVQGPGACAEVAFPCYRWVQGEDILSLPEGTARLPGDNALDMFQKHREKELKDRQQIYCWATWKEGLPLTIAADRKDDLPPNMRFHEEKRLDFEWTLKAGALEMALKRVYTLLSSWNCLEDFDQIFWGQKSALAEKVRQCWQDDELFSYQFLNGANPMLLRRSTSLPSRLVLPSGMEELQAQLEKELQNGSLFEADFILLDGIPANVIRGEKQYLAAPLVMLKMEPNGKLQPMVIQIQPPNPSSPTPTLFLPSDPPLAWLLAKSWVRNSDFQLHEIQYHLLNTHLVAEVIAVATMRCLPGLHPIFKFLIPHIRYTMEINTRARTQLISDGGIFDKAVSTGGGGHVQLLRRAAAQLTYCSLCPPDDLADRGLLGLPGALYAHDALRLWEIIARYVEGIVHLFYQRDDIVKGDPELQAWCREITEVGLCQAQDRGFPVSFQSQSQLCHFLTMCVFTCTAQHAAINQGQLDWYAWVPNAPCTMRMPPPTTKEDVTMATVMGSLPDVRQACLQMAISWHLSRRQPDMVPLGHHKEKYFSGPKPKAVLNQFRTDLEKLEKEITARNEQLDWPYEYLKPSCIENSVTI
#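 Purified human 12hLO (150 nM final) in 25 mM Hepes, 0.01% Triton X-100, pH 7.0 was preincubated 15 min at room temperature with compound. Then 40 uM arachidonic acid was added, 30 min. Hydroperoxide was read by Fe-XO absorbance ratio 573/405 nm.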
# HT1080NT lethal: qHTS for induction of synthetic lethality in tumor cells producing 2HG: qHTS for the HT-1080-NT fibrosarcoma cell line | HT-1080-NT fibrosarcoma viability, CellTiter-Glo ATP luminescence, 48 h | Potency, µM (series often up to 46.1 µM), without a hit: at the highest dose activity, negative = less viability, hits mostly cytotoxic | 360,000 tested, 1.6% active;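 further: NT is the 2HG producing partner of a matched IDH1 knockdown line; potency means the concentration at half of the fitted maximal effect; 0% = DMSO-treated cells and -100% = media-only wells without cells; nearly all actives have a fitted effect of over 55% in size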
#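 750 cells/well, RPMI + 5% FBS; 2 h settle, compound pin-transfer, 48 h at 37 degrees C. CellTiter-Glo 10 min RT, luminescence. Normalized to DMSO and media-only wells.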
# HT1080 IDH1KD tx: qHTS for induction of synthetic lethality in tumor cells producing 2HG: qHTS for the HT-1080-IDH1KD cell line | HT-1080 IDH1 knockdown viability, ATP luminescence, 48 h | Potency, µM (top dose mostly 46.1 µM), without a hit: at the highest dose activity, negative = toxicity, actives largely listed as cytotoxic | 360,000 tested, 2% active;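 further: potency means the concentration at half of the fitted maximal effect; 0% = DMSO wells and -100% = cell-free medium wells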
#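 Assay cells: HT-1080 with IDH1 knockdown, 750 per well, RPMI/5% FBS. Exposure: 48 h at 37 °C following 2 h pre-incubation. Read: CellTiter-Glo luminescence; fitted concentration-response, curve class assigned.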
# DT40 TDP1 CPT: qHTS for Inhibitors of human tyrosyl-DNA phosphodiesterase 1 (TDP1): qHTS in cells in presence of CPT; 420,000 tested, 12% active; AID 686979, 2013; chicken DT40 Tdp1-/-;hTDP1 cells + 20 nM CPT, ATP luminescence, 48 h; Potency, µM (doses to about 46.2 µM), for inactives: at the top dose activity change, negative = growth inhibition, hits mostly inhibitors; further: potency means the concentration at half of the fitted maximal effect; nearly all actives have a fitted effect of over 55% in size
#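 Chicken DT40 Tdp1-/- cells stably complemented with human TDP1 were seeded at 400 cells/well in medium containing 20 nM camptothecin, exposed to pin-transferred compounds, and grown at 37 °C for at least 48 hr. Viability was read as ATP luminescence.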
# The depositor's hits bear a star; i = inactive; ? = inconclusive; . = no result given; [ ] = dose if it differs, or a comment. Only a selection was taken, and hits are over-represented in it overall. Unless noted, the call rests on the fitted dose curve; in most records, active means well fitted curve in the direction sought with a large enough effect; inconclusive means small, poorly fitted or top-dose-only effect, or another doubt; inactive means no such curve, though single readings can be large; an effect the other way counts as inactive or inconclusive. Unless noted, on the % scale 0 is the no-effect control and ±100 the full control effect.
SMILES,DT40 TDP1 no CPT,IL-1B inflam inh,12-LOX inh,HT1080NT lethal,HT1080 IDH1KD tx,DT40 TDP1 CPT
O=c1c2cc(C(F)(F)F)ccc2sn1-c1ccccc1,5.17µM*,2.1,-71.3%,-16.3%,-5.3%,5.17µM*
CNC(=O)COc1ccccc1C(=O)Nc1ccc2c(c1)oc1ccccc12,?,-69.3*,0.0%,-22.1%,?,-28.7%
CCOc1ccccc1CN1CCc2nc(Nc3ccccc3)ncc2C1,?,.,2.5%,.,.,?
O=C(CCc1ccccc1)NCc1ccncc1,9.0%,4.2,22.3%,-6.4%,-1.8%,-12.2%
COCCn1nnnc1C1CC2(CCOCC2)C(=O)N1Cc1cc(F)cc(F)c1 (stereo unspecified),.,.,9.8%,.,.,.
O=C(/C=C/c1ccccc1)NC(=O)c1ccccc1O,?,-57.9*,-19.8%,-6.6%,1.9%,?
COc1cnc(-c2ccccc2)nc1Oc1ccc(C(C)(C)C)cc1,-24.7%,-1.2,-4.0%,-6.4%,-11.0%,-9.4%
COc1ccc(CCC(=O)N2c3ccccc3N=C(c3ccc(C(F)(F)F)cc3)C2C(=O)NC(C)C)cc1 (stereo unspecified),?,50.3,-9.9%,?,?,23.1µM*
COc1cccc(-c2cnc3c(NC=O)cc(-c4cccc(NC(C)=O)c4)cn23)c1,20.6µM*,143.5,-11.5%,?,?,18.4µM*
CCCCN(C)C(=O)c1cc2c(C)cc(C)c(C)c2[nH]1,.,.,-25.0%,.,.,.
CN(C)CCCn1c(=O)n(CCc2ccccc2)c(=O)c2c3c(sc21)CCCCC3,23.1µM*,?,137.4%,5.2%,0.1%,?
S=C(Nc1ccc(Cl)cc1)NC1CCCCC1,?,-10.0,0.6%,-28.6%,?,?
COCc1nc(C2CCCN(C(=O)Nc3ccc(C)cc3C)C2)no1 (stereo unspecified),.,.,43.3%,.,.,.
O=C1CCN(C(=O)[C@@H]2CCCN2C(=O)NC2CCCCC2)CCCCCCN1,.,.,9.8%,.,.,.
COc1cc(C2CC(=O)Oc3cc(O)ccc32)cc(OC)c1OC (stereo unspecified),-2.6%,16.9,-20.3%,7.3%,6.4%,2.1%
C=CCOc1ccccc1N,.,.,5.62µM*,.,.,.
CCc1ccc(NC(=O)c2sc3nc(C)c(Cl)c(C)c3c2NC(=O)c2ccccc2)cc1,.,.,2.7%,.,.,.
Cc1noc(C)c1S(=O)(=O)Nc1ccc(C(=O)Nc2ccc(C(C)C)cc2)cc1,9.2µM*,.,-19.1%,.,.,11.6µM*
COCCCNC(=O)c1oc2c(c1C)-c1nn(Cc3cccc(Cl)c3)cc1CC2,18.4µM*,.,-22.0%,.,.,20.6µM*
Cc1nc(-c2cn(C3CCCN(C(=O)c4ccc(C#N)cc4)C3)nn2)no1 (stereo unspecified),.,.,9.7%,.,.,.
O=C(COc1ncnc2c1cnn2-c1ccccc1)Nc1ccc(S(=O)(=O)N2CCCCC2)cc1,?,0.0,-17.8%,-18.2%,-16.9%,16.4µM*
Cc1cccc(NC(=O)CSc2nc3ccccc3o2)c1,-1.7%,15.0,0.0%,26.7%,15.4%,-3.2%
COc1cc(/C=N/NC(N)=S)ccc1OCc1ccc(C)cc1,10.3µM*,-18.9,44.7µM*,?,?,5.17µM*
CCN1CCN(c2nc3c(C)cccn3c(=O)c2/C=C(\C#N)S(=O)(=O)c2ccc(Cl)cc2)CC1,-6.9%,-21.0,-2.5%,2.0%,-5.1%,-10.7%
COc1ccc(/C=C2/C=Cc3ccccc32)cc1,?,.,.,.,.,1.4%
SMILES,DT40 TDP1 no CPT,IL-1B inflam inh,12-LOX inh,HT1080NT lethal,HT1080 IDH1KD tx,DT40 TDP1 CPT
CCc1nc2c(OCCn3cccc3)cccn2c1N(C=O)Cc1ccc(OC)cc1,?,-22.5,-13.0%,-24.5%,-1.8%,20.6µM*
CC(=O)N[C@H](C)c1c(-c2ccc(F)cc2)noc1C(=O)O,.,.,-1.5%[176 µM],.,.,.
O=C(CN1CCCCC1)Nc1ccc(NC(=O)c2ccc(Cl)cc2)cc1Cl,25.9µM*,-2.3,0.0%,-11.2%,-0.6%,13µM*
CCOc1ccc(N2C(=O)CS(=O)(=O)C23C(=O)N(Cc2cccc(Cl)c2)c2ccccc23)cc1 (stereo unspecified),?,.,-27.4%,.,.,?
COC(=O)c1sccc1S(=O)(=O)Nc1ccc(OC(F)F)cc1,.,.,13.9%,.,.,.
CC(=O)N1CCSc2ccc(S(=O)(=O)NCCc3cccc(C)c3)cc21,10.3µM*,-80.0*,-15.4%,-16.8%,-14.6%,20.6µM*
O=C(NCc1ccco1)c1cc(S(=O)(=O)N2CCCc3ccccc32)ccc1Cl,13µM*,0.3,-12.2%,-2.9%,0.2%,14.6µM*
Cc1ccc(CN2CC(C(=O)N3CCN(c4ccccc4O)CC3)CC2=O)cc1 (stereo unspecified),?,-0.1,-24.2%,6.9%,1.2%,-19.3%
Cc1cc(C)c2c(=O)n(CC(=O)Nc3cccc(F)c3)sc2n1,2.31µM*,-0.1,?,?,?,2.31µM*
CCC(CC)C(=O)N(C)c1c(C)nc2c(OCc3cc(Cl)cc(Cl)c3)cccn12,?,3.7,-9.1%,?,?,?
CC1(OC(=O)CCc2ccccc2)C(=O)C=C2C=C(c3ccc(C#N)cc3)N(Cc3ccccc3)C=C2C1=O (stereo unspecified),?,4.5,-15.8%,-2.6%,?,18.4µM*
Cc1ccc2oc(=O)n(Cc3ccccc3OC(C)C)c2c1,14.6µM*,28.1,0.0%,5.5%,-2.9%,?
COC(=O)c1ccc2nc(-c3ccc(OC)c(OC)c3)c(Cc3ccccc3OC)n2c1,?,30.8,0.0%,-27.0%,-21.4%,?
CC(C)(C)C(=O)Nc1cnc(-c2cccnc2)nc1,.,.,38.4%,.,.,.
O=C(Cn1c(SCCOc2ccccc2Cl)nc2ccccc21)N1CCOCC1,?,.,-16.1%,.,.,?
O=C(Cn1ncc(Cl)c(Cl)c1=O)N1CCN(Cc2ccccc2)CC1,3.26µM*,-2.8,1.0%,?,?,3.26µM*
